Test results: ChEMBL document CHEMBL3988442, “University of Dundee, Small-Polar-MMV Screening Library” (2021)
Hit rate of the full screen: of about 38,000 compounds, about 1,200 (3.2%) showed an effect of 50% or more. The median lay at about -58%. For the sample, strong results were picked, then their nearest neighbours and some compounds at random.

test system: Plasmodium falciparum; assay: Calibr Malaria Delayed Death Assay SOP; assay type: functional, organism-based; parameters: scale not given: in the data most compounds retested in dose-response had high values; conditions: concentration 4.99e-06 (unit not given; other assays of the set use mol/L)

Structure (SMILES) | Percent Effect
Cn1c(CN2CCCCCC2)cc(=O)c(O)c1CN1CCCC1 | 59.19%
Cc1nc(NC2(CN3CCCCC3)CCCCC2)c2cnn(C)c2n1 | 54.86%
CCn1ccnc1CN1CCCC1C(=O)Nc1nccs1 (centres undefined) | 84.6%
CCC(CC)CN1CCN(CC(=O)Nc2cccc3nsnc23)CC1 | -38.36%
CN1CCCN(c2nccc(-c3c[nH]c4ccc(Br)cc34)n2)CC1 | 40.41%
Cn1ccnc1C(=O)N[C@@H]1CN(Cc2ccc(F)cc2)[C@@H]2CCCO[C@@H]21.O=C(O)C(F)(F)F | -85.57%
NC(=O)c1ccc(CN2C(=O)C3(CCNCC3)Nc3ccccc32)cc1 | -6.416%
CN1CCCN(C[C@@H]2CN(C(=O)N3CCOCC3)C[C@@H]2CO)CC1 | -70.22%
CN1C[C@H](O)[C@]2(CCN(C(=O)NCc3ccccc3)C2)S1(=O)=O | -19.04%
O=C(CCn1ccc2ccc(F)cc21)/N=c1\[nH]nc(C2CCCO2)s1 (centres undefined) | -163.8%
CCOCc1cncc2c1CCN(C(=O)c1cscn1)C2.O=C(O)C(F)(F)F | -50.24%
O=C(Nc1cnn(Cc2ccc(F)cc2Cl)c1)C1CC1 | -1.724%
Cc1cnc(N2CC[C@@H]3O[C@@H](COCC(=O)N(C)C)CC[C@@H]32)nc1.O=C(O)C(F)(F)F | -30.4%
Cc1nc(C)n(CC2CCCN2Cc2ncc(C(C)(C)C)o2)n1 (centres undefined) | 60.71%
O=C1NCCCCC1Sc1ccccc1F (centres undefined) | -25.7%
Cc1ccc(C(=O)Nc2ccc3c(c2)N(C)CCN(C)C3)c(=O)[nH]1 | -25.5%
Cn1cc(CN2CCCN(CCCc3ccccc3)CC2)cn1 | -23.65%
Cn1ncc2c1CN(Cc1ccccc1F)CC2COCC1CC1.O=C(O)C(F)(F)F.O=C(O)C(F)(F)F (centres undefined) | -47.59%
CCOc1cc(C(=O)N2CCCC(c3noc(C(C)C)n3)C2)ccn1 (centres undefined) | -128.3%
CN1CCC(N(Cc2ccco2)S(=O)(=O)c2ccc(Cl)cc2)CC1 | 54.64%

Structure (SMILES) | Percent Effect
O=C1CC2(CCN(Cc3ccoc3)CC2)CN1Cc1cc(F)cc(F)c1 | 54.75%
O=C(Cn1cc(C2CC2)nn1)N(Cc1cccs1)CC1CCCO1 (centres undefined) | -9.508%
CC(C)C(=O)N1CCC2(CN(CC3CCCC3)C2)C1.O=C(O)C(F)(F)F | -72.67%
CC1CCCN(C(=O)Nc2cccc(CN3CCOC3=O)c2)C1 (centres undefined) | -90.51%
CC(C)C(N)CNS(=O)(=O)Cc1cccc2cccnc12.Cl (centres undefined) | 3.917%
CCN1CCN(CCNC(=O)c2sc(C(C)C)nc2C)CC1 | -17.43%
O=C1COc2cc(C(=O)NS(=O)(=O)c3ccc(F)cc3)ccc2N1 | -21.19%
C1=C(CNC2CCc3ncnn3C2)COc2ccccc21 (centres undefined) | -78.33%
Fc1ccccc1C1NCCc2cc3c(cc21)OCCO3 (centres undefined) | -25.34%
O=C(NCCc1ccncc1)c1cccnc1OCC(F)(F)F | -160.3%
COc1ccc2c(c1)C(NCCc1ncc(C)s1)CCCO2 (centres undefined) | -37.71%
CO[C@@H]1CCN(Cc2ccccn2)[C@@H]2CN(Cc3ccco3)C[C@@H]21.O=C(O)C(F)(F)F.O=C(O)C(F)(F)F.O=C(O)C(F)(F)F | 81.61%
Cc1cc(N2CCOCC2)ccc1NC(C)c1nc(C(C)C)no1 (centres undefined) | -4.816%
CC(C)C(=O)N1CCN(Cc2csc(-c3ncccn3)n2)CC1 | -79.45%
Cc1cc(C(=O)N2CCc3nc(N4CCOCC4)nc(C)c3C2)c(C)o1.O=CO | -46.43%
c1ccc(-c2cc(CN3C[C@H]4CC[C@H]3C4)on2)cc1 | 2.742%
N#Cc1ccc(N2CCCC3(CCN(c4cccnc4)CC3)C2)cc1.O=C(O)C(F)(F)F | -71.51%
COCCN(C)C[C@@H]1CN(C(=O)C(C)(C)c2ccccc2)C[C@@H]1CO | 29.59%
Cc1cccc(N2CCN(C(=O)C3CC4(CCNCC4)CN3)CC2)n1 (centres undefined) | -69.89%
Cc1cc(C)n(C2CN(CCc3ccncc3)C2)n1 | -117%

Structure (SMILES) | Percent Effect
COc1ccc(OC)c(CN2CCN(Cc3cscn3)CC2)c1 | -31.14%
Cc1nc(CNC2CCCN(c3cccnn3)C2)no1 (centres undefined) | -95.1%
CN(C)C(=O)CCS(=O)(=O)Cc1cc(Cl)c2c(c1)OCO2 | -99.04%
COc1ccc(C[C@H]2CN(c3nnc(C)s3)CC[C@H]2OC)cc1.O=C(O)C(F)(F)F | -6.177%
CCc1ccc2nc(NCCOCCO)cc(C)c2c1 | -140.8%
COCc1ncc(-c2nccn2CCS(C)(=O)=O)cn1 | -109%
O=C(c1cccc2c1OCCO2)N1CCCC(n2cccn2)C1 (centres undefined) | -57.7%
COc1ccccc1C(=O)N1CCCC1c1ncc2c(n1)CCNC2.Cl (centres undefined) | -133.7%
Fc1ccc(CN2CCC3(CCN(Cc4nccs4)CC3)C2)cc1.O=C(O)C(F)(F)F.O=C(O)C(F)(F)F | 56.57%
O=C(c1cscn1)N1CCc2ncc(CN3CCOCC3)n2CC1 | -41.39%
Cc1cc(C)nc(N2CCCC(C(=O)Nc3n[nH]c(C(C)C)n3)C2)n1 (centres undefined) | -27.75%
CN(Cc1cccnc1)[C@@H]1CN(c2ccccn2)[C@@H]2CCCO[C@H]12 | -39.6%
Cc1ccc(S(=O)(=O)N2CCC(N3CCCCC3)CC2)cc1C | 64.64%
CNc1cc(C)nc(-c2cc(NC3CCNCC3)nc3[nH]ccc23)n1 | -52.32%
NC(=O)CCC1CCCN(c2ccc3ccc(F)cc3n2)C1 (centres undefined) | -163.3%
c1ccc(-c2cc(CN3C[C@@H]4CC[C@H](C3)N(CC3CC3)C4)on2)cc1 | 16.35%
Cc1[nH]c(=O)[nH]c(=O)c1CN1CCCC(CCc2c(F)cccc2F)C1 (centres undefined) | -50.25%
CCc1cnc(CN(C)C2CCN(CCCNS(C)(=O)=O)C2)o1 (centres undefined) | -33.46%
CC(C)C(=O)NCC(=O)N(C)C1CCCN(C2Cc3ccccc3C2)C1 (centres undefined) | -100.1%
